Here are results for 21 compounds from PubChem BioAssay.

As usually defined, the inhibition is the relative decrease from the control value, in per cent.

The structures appear in SMILES notation. A number with no mark means an inactive call. For part of these data: Entries with a potency or affinity are not part of this list. The source made the active and inactive calls. Unless noted, the rule behind the calls is not given here.

Assay [1] can be described thus: antimalarial activity against Dd2 strain (AID 2302;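 active = growth inhibition above 50% at the single 2 µM test dose, taken to imply half-maximal potency below 2 µM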;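 note: 0% = DMSO untreated growth and 100% = chloroquine plus artemisinin killed control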). The following applies: P. falciparum Dd2 in RBCs, LDH growth readout, 72 h; at 2 µM; active compounds read high.
Assay [2] is described as follows: human hepatoma cell viability loss – ATP luminescence, cytotoxicity control for P. falciparum antimalarial project, primary screen (AID 2303;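 active = inhibition above 50%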;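 note: 0% = DMSO wells and 100% = digitonin-killed cells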). Conditions: HepG2 viability, 24-48 h, at 10 µM, active compounds read high.
Assay [3] concerns the target L-lactate dehydrogenase (Plasmodium falciparum (isolate CDC / Honduras)) (UniProt Q27743). Briefly: PfLDH activity inhibition – cell lysate, 3D7 strain, counter-screen for P. falciparum growth inhibition project (AID 2304).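 Note: 0% = vehicle and 100% = reference inhibitor.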 Conditions: P. falciparum 3D7 crude extract, LDH APAD/NBT absorbance; at 2 µM; active compounds read high. A general note: The purpose of a counterscreen is to sort out artefacts and off-target activity.

Assay [4] can be described thus: inhibition of 3D7 malaria parasite growth – strain 3D7 (AID 2306).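 Note: 0% = DMSO wells and 100% = chloroquine plus artemisinin control wells.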 Conditions: P. falciparum 3D7 erythrocytic growth, LDH absorbance, 72 h; at 2 µM; active compounds read high.
Assay [5] addresses Calcium-dependent protein kinase 1 (Plasmodium falciparum (isolate 3D7)) (UniProt P62344). The assay is described as follows: PfCDPK1 kinase inhibitors, biochemical, TCAMS library (AID 1159585; cut-off not given, nearly all actives have IC50 up to about 0.98 µM;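 note: inhibitors leave more ATP so luminescence rises with inhibition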). Conditions: recombinant PfCDPK1, Kinase-Glo ATP depletion luminescence. A general note: In Kinase-Glo more light means more ATP remaining.
Assay [6] addresses Plasmodium falciparum protein kinase 6 (PK6, PF3D7_1337100) (UniProt Q8IDW1). The assay is described as follows: PfPK6 kinase inhibitors, biochemical, TCAMS library (AID 1159586). Conditions: recombinant PfPK6, Kinase-Glo ATP depletion luminescence.
Assay [7] addresses Protein kinase 7 (PK7), Plasmodium falciparum 3D7 (PF3D7_0213400) (UniProt Q7YTF7). Briefly: inhibition of Plasmodium PK7 catalytic activity – biochemical, TCAMS antimalarial set, Kinase-Glo luminescence (AID 1159587). Conditions: recombinant PfPK7, Kinase-Glo ATP depletion luminescence.
Assay [8] addresses Calcium-dependent protein kinase 4 (Plasmodium falciparum (isolate 3D7)) (UniProt Q8IBS5). Briefly: PfCDPK4 kinase inhibitors, biochemical, TCAMS library (AID 1159588; cut-off not given, nearly all actives have IC50 up to about 0.91 µM). The following applies: recombinant PfCDPK4, Kinase-Glo ATP depletion luminescence.

Calcium-dependent protein kinase 1 (Plasmodium falciparum (isolate 3D7)), sequence (P62344 whole entry, looked up): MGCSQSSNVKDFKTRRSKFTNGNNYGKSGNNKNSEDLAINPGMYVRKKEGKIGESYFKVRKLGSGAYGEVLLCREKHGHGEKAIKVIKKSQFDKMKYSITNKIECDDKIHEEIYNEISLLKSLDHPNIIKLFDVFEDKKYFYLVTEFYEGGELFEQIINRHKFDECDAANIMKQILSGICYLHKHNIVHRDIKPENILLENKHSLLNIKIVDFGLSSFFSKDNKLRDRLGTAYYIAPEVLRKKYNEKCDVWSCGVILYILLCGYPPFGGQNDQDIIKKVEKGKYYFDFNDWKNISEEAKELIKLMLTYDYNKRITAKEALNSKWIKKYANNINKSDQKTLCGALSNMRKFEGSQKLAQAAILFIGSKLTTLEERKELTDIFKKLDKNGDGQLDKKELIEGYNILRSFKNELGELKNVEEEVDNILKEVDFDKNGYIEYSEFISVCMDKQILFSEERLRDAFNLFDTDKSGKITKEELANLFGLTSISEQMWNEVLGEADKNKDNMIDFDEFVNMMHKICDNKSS
L-lactate dehydrogenase (Plasmodium falciparum (isolate CDC / Honduras)), sequence (Q27743 whole entry, looked up): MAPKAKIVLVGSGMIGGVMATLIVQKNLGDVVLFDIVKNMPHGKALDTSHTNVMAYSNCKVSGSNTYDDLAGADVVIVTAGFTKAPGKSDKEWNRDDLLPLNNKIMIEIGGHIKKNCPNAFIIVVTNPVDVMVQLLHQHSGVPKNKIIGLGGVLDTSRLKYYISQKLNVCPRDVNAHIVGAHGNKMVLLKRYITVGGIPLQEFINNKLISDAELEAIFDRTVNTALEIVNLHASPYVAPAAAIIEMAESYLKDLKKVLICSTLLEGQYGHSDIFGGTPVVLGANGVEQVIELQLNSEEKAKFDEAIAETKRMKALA
Plasmodium falciparum protein kinase 6 (PK6, PF3D7_1337100), sequence (Q8IDW1 1-305): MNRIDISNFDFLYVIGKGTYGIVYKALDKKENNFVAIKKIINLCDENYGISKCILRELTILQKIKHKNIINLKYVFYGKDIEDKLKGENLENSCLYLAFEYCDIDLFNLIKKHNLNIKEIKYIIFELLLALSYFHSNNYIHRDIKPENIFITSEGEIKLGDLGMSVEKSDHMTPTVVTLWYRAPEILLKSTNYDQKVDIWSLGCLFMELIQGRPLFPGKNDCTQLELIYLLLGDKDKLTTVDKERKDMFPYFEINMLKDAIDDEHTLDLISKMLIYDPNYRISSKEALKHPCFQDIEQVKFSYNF
Protein kinase 7 (PK7), Plasmodium falciparum 3D7 (PF3D7_0213400), sequence (Q7YTF7 1-343): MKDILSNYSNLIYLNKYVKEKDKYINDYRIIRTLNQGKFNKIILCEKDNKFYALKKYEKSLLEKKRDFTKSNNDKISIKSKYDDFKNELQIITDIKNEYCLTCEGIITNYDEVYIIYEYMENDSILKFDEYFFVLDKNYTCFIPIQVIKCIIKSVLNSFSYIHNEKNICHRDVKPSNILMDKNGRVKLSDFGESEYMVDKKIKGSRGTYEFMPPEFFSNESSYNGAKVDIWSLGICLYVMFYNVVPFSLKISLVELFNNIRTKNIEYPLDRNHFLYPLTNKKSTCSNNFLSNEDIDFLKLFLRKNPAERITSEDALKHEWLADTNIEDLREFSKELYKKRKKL
Calcium-dependent protein kinase 4 (Plasmodium falciparum (isolate 3D7)), sequence (Q8IBS5 whole entry, looked up): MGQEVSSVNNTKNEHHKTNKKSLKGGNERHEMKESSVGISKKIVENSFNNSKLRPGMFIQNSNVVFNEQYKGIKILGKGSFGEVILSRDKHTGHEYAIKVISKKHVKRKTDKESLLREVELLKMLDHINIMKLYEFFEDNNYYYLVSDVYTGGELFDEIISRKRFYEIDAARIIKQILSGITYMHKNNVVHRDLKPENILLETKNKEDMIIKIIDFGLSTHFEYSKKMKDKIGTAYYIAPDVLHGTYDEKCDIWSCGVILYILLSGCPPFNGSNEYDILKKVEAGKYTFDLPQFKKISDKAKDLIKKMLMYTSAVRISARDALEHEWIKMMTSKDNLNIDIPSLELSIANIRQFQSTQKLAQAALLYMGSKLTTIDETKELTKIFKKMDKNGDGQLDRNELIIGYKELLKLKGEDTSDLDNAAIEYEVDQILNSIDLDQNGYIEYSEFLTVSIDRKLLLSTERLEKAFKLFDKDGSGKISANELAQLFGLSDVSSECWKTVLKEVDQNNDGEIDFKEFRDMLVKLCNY

Regarding `CSc1nnc2n(Cc3ccccc3)c(=O)c3c(n12)-c1ccccc1CC31CCCCC1`, the growth inhibition was -6% in assay [1] and 93% (active) in assay [4]. The results for the inhibition in assay [2] and in assay [3] were 0% and 1%, respectively. The outcome in assay [5], in assay [6], in assay [7] and in assay [8] was inactive.

Turning to `O=[N+]([O-])c1cccc(CNC2CCN(Cc3ccc(Cl)c(Cl)c3)CC2)c1`, the growth inhibition in assay [1] was 71% (active); in assay [4], 100% (active). The inhibition in assay [2] is 5%; in assay [3], 3%. Also, the result in assay [5], in assay [6], in assay [7] and in assay [8] was inactive.

For the compound `N#Cc1ccc(N(CCOC(=O)c2ccccc2)Cc2ccccc2C(F)(F)F)cc1C(F)(F)F`, the growth inhibition is 67% (active) in assay [1] and 92% (active) in assay [4]. Also, the inhibition in assay [2] was 6%; in assay [3], -1%. In addition, the outcome in assay [5], in assay [6], in assay [7] and in assay [8] was inactive.

As for `Cc1ccc(-c2nc(N3CCN(C(=O)c4ccco4)CC3)c3ccc(Cl)cc3n2)cc1`, the figures for the growth inhibition in assay [1] and in assay [4] were 78% (active) and 90% (active), respectively. Besides, the values for the inhibition in assay [2] and in assay [3] were 17% and 3%, respectively. Also, the result in assay [5], in assay [6], in assay [7] and in assay [8] was inactive.

As for `COc1cc(Nc2nccc(NCC(O)c3ccc(C(F)(F)F)cc3)n2)cc(OC)c1OC` (stereo not drawn), the growth inhibition in assay [1] was 14%; in assay [4], 91% (active). The results for the inhibition in assay [2] and in assay [3] were 45% and -2%, respectively. Besides, the outcome in assay [5], in assay [6], in assay [7] and in assay [8] was inactive.

Consider `COCCCNC(=O)[C@H]1CNCCN1C(=O)c1ccccc1`, for which the growth inhibition was 95% (active) in assay [1] and 97% (active) in assay [4]. The inhibition in assay [2] is 53% (active); in assay [3], -2%. The outcome in assay [5], in assay [6], in assay [7] and in assay [8] was inactive.

As to `CCCCNc1nccc2ccc(-c3ccncc3)cc12`, the growth inhibition in assay [1] was 1%; in assay [4], 93% (active). In addition, the inhibition was 6% in assay [2] and 1% in assay [3]. The outcome in assay [5], in assay [6], in assay [7] and in assay [8] was inactive.

In the case of `COc1ccc2nccc([C@@H](O)CN3CCC(NC(=O)c4ccc(Oc5ccccc5)cc4)CC3)c2c1`, the growth inhibition in assay [1] is 13%; in assay [4] it was 82% (active). The inhibition was 39% in assay [2] and 2% in assay [3]. The outcome in assay [5], in assay [6], in assay [7] and in assay [8] was inactive.

As to `CCN(C(=O)CSc1cc(C)c2cc(C)cc(C)c2n1)C1CCS(=O)(=O)C1` (stereo not drawn), the growth inhibition in assay [1] was 82% (active); in assay [4] it was 97% (active). The inhibition in assay [2] is 5%; in assay [3], -1%. The outcome in assay [5], in assay [6], in assay [7] and in assay [8] was inactive.

As to `COc1ccc(C(=O)Nc2ccc(-c3nc4ccc(C)cc4[nH]3)cc2)cc1OC`, the figures for the growth inhibition in assay [1] and in assay [4] were 38% and 100% (active), respectively. The inhibition is 70% (active) in assay [2] and 0% in assay [3]. For the same compound, the result in assay [5], in assay [6], in assay [7] and in assay [8] was inactive.

Take `O=C(Nc1cccc(-c2cccc(-c3nc4ccccc4[nH]3)c2)c1)Nc1ccc(Cl)c(Cl)c1`: the growth inhibition is 98% (active) in assay [1] and 101% (active) in assay [4]. Also, the inhibition in assay [2] was 78% (active); in assay [3], -3%. The outcome in assay [5], in assay [6], in assay [7] and in assay [8] was inactive.

As to `CC(=O)c1ccc(N2CCN(CCC3(c4ccc(Cl)c(Cl)c4)COCN(C(=O)c4ccccc4)C3)CC2)cc1` (stereo not drawn), the growth inhibition in assay [1] was 95% (active); in assay [4], 88% (active). Further, the inhibition in assay [2] is 12%; in assay [3], 5%. Moreover, the outcome in assay [5], in assay [6], in assay [7] and in assay [8] was inactive.

For the compound `Oc1c(Br)cc2oc3c(c2c1CNCc1ccccc1)CCCC3`, the results for the growth inhibition in assay [1] and in assay [4] were 74% (active) and 99% (active), respectively. For the same compound, the inhibition is -19% in assay [2] and 0% in assay [3]. Moreover, the outcome in assay [5], in assay [6], in assay [7] and in assay [8] was inactive.

As for `CCc1cc2c3c(N)nc(N)nc3ccc2n1C(C)CC` (stereo not drawn), the figures for the growth inhibition in assay [1] and in assay [4] were 99% (active) and 100% (active), respectively. Moreover, the figures for the inhibition in assay [2] and in assay [3] were 73% (active) and 0%, respectively. Besides, the outcome in assay [5], in assay [6], in assay [7] and in assay [8] was inactive.

In the case of `COC(=O)c1cccc(CNCc2ccc(-c3ccc(-c4nc5c(C)cccc5[nH]4)s3)cc2)c1`, the growth inhibition in assay [1] is 64% (active); in assay [4] it was 101% (active). Moreover, the inhibition in assay [2] was 3%; in assay [3], 0%. The outcome in assay [5], in assay [6], in assay [7] and in assay [8] was inactive.

Consider `Cc1cc(N[C@@H](CC(C)C)C(=O)NCc2cccc(F)c2)nc(NCCc2ccccc2)n1`, for which the growth inhibition in assay [1] was 33%; in assay [4], 88% (active). Moreover, the inhibition was 6% in assay [2] and -1% in assay [3]. Also, the result in assay [5], in assay [6], in assay [7] and in assay [8] was inactive.

In the case of `COc1ccc2ncc(F)c(CCN3CC[C@@H](CNCc4nc5c(cc4C)SCC(=O)N5)C3)c2n1`, the growth inhibition in assay [1] was 42%; in assay [4], 91% (active). Also, the inhibition in assay [2] was 14%; in assay [3] it was 1%. The outcome in assay [5], in assay [6], in assay [7] and in assay [8] was inactive.

Regarding `CNCCNCc1cccc(-c2ccc(-c3nc4ccccc4[nH]3)cc2)c1`, the results for the growth inhibition in assay [1] and in assay [4] were 27% and 99% (active), respectively. For the same compound, the inhibition was 13% in assay [2] and -6% in assay [3]. The result in assay [5], in assay [6], in assay [7] and in assay [8] was inactive.

As for `O=C(NCCCNc1nc2ccccc2[nH]1)c1cccc(OC(F)(F)F)c1`, the growth inhibition was 27% in assay [1] and 102% (active) in assay [4]. For the same compound, the inhibition in assay [2] is 12%; in assay [3] it was -2%. Further, the outcome in assay [5], in assay [6], in assay [7] and in assay [8] was inactive.

Turning to `COc1ccc(CN2CCCC(Nc3ccc(F)c(F)c3)C2)c(O)c1` (stereo not drawn), the results for the growth inhibition in assay [1] and in assay [4] were 83% (active) and 95% (active), respectively. Also, the inhibition is 14% in assay [2] and 3% in assay [3]. Further, the outcome in assay [5], in assay [6], in assay [7] and in assay [8] was inactive.

With `COc1cc2ncnc(NCCc3ccccc3Cl)c2cc1OC`, the growth inhibition is 11% in assay [1] and 88% (active) in assay [4]. Besides, the inhibition is 0% in assay [2] and 3% in assay [3]. For the same compound, the result in assay [5], in assay [6], in assay [7] and in assay [8] was inactive.
